Screens: PubChem BioAssay, National Center for Advancing Translational Sciences (NCATS)
AmpC no deterg: blocks E. coli AmpC beta-lactamase in detergent-free assay; AmpC nitrocefin hydrolysis, absorbance 480 nm, 0.0001% Triton; Potency, µM (series often up to 57.1 µM), for the others: at the highest dose activity change, negative = inhibition, usual class: inhibitors; 0.52% of 330,000 active; AID 485341;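 note: potency is the fitted concentration of half-maximal effect; plate controls were no compound for no effect and no enzyme for full effect; nearly all actives have a fitted effect of over 20% in size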
Target sequence (P00811 whole entry, looked up): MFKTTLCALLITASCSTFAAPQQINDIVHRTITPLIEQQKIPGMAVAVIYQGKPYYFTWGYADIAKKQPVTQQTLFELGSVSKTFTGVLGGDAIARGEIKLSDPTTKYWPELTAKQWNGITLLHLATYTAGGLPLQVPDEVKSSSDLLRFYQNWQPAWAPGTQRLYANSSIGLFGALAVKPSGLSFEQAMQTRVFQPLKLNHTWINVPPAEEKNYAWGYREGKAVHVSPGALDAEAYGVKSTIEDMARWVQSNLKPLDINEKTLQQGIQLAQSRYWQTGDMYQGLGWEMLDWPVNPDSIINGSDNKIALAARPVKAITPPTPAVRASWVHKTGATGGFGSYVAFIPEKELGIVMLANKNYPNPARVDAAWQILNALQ
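20 mM phosphate pH 7.0 + 0.01% (detergent screen) or 0.0001% Triton X-100; 5.3 nM AmpC reagent; cpd preinc 15 min RT; nitrocefin (800 uM stock) to start; A480 q20 s × 4 min; Activity was normalised to no-enzyme and no-compound control wells.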
AmpC inh detg: inhibitors of E. coli AmpC beta-lactamase with detergent. 0.041% of 370,000 active. P00811. AmpC hydrolysis of nitrocefin, absorbance 480 nm, 0.01% Triton. Potency, µM (highest dose often 114 µM), inactives show at the top dose activity change, negative = inhibition, usual class: inhibitors. AID 485294;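 note: potency is the fitted concentration of half-maximal effect; 0% = no-compound wells and -100% = no-enzyme wells; nearly all actives have a fitted effect of over 25% in size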
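AmpC (5.3 nM in the dispensed reagent) in 20 mM phosphate pH 7.0 with 0.01% (detergent screen) or 0.0001% Triton X-100 was preincubated with compounds for 15 min at room temperature. Nitrocefin was then added from an 800 uM solution, and hydrolysis was followed at 480 nm.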
HCV inhibitor: HCV inhibition; Huh7.5.1 HCVcc-Cre infection, luciferase reporter, 44 h; Potency, µM (highest dose often 41.8 µM), for the others: at the top dose activity change, negative = inhibition, hits mostly inhibitors; 3.4% of 340,000 active; note: potency is the fitted concentration of half-maximal effect
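Antiviral activity was scored by luciferase reporter output from cells infected with HCVcc-Cre (~0.5 moi) in presence of compound, 44 h infection period, cells seeded 1,000/well 4 h prior.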
HCMV antiviral: inhibitors of human cytomegalovirus. HFF cells, HCMV-luciferase reporter, 72 h; active compounds read low. activity change, negative = inhibition, % at 57.5 µM. 4.5% of 410,000 active. AID 1259415; in the data active = activity change below about -60%; inconclusive = no clear call, values can overlap the other calls; inactive = above about -39%
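Two compound doses tested in HFFs infected with HCMV-luciferase, MOI 1 PFU/cell, 72 h at 37C. Lysate luminescence read with OneGlo; data normalized against buffer-only and 10uM Salinomycin inhibitor controls.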
FMDV inh: blocks foot and mouth disease virus | FMDV antiviral cell-based qHTS | Potency, µM (top dose mostly 57.9 µM), inactives show at the highest dose activity change, negative = inhibition, hits mostly inhibitors | 1.2% of 410,000 active; calls by dose curve; tested in HEK293T cells; note: read-out not given here; potency is the fitted concentration of half-maximal effect; nearly all actives have a fitted effect of over 45% in size
* marks the source's active call; other numbers are inactive results; ? = inconclusive; · = no result given; [ ] = remark or other dose. An excerpt weighted towards active compounds, which were near 7.3% of everything screened. Unless noted, calls come from the whole dose curve; as a rule, active = well fitted curve in the direction sought with a large enough effect; inconclusive = small, poorly fitted or top-dose-only effect, or another doubt; inactive = no such curve, though single readings can be large; an effect the other way counts as inactive or inconclusive. Unless noted, % is set by controls: 0 for no effect and ±100 for the full control effect.

SMILES	AmpC no deterg	AmpC inh detg	HCV inhibitor	HCMV antiviral	FMDV inh
O=C(CCl)N1CCN(S(=O)(=O)c2ccc3c(c2)OCCCO3)CC1	-19%	-5%	?	?	25µM*
OC(CNc1nc(C(F)(F)F)nc2ccccc12)c1ccccc1 (stereo not drawn)	-23%	-7%	?	-66*	-22%
COc1ccc([C@@H]2[C@@H](C(=O)N3CCOCC3)CC(=O)N2S(=O)(=O)c2ccc(F)cc2)cc1	·	·	·	4	·
c1coc(C2=NCCc3ccccc32)c1	-15%	-12%	6%	-19	8%
COc1ccc(C(CNC(=O)c2cccc(NS(=O)(=O)c3ccccc3)c2)N2CCCC2)cc1 (stereo not drawn)	·	·	-22%	58	-5%
COC(=O)c1cnn(-c2ccc(C(=O)Nc3cc(OC)c(OC)c(OC)c3)cc2)c1N	·	-3%	·	4	-23%
O=C(CCC1CCN(C(=O)CC2=CCCCC2)CC1)NCc1ccc(F)cc1	·	·	·	-16	-19%
COc1ccc(OC)c(NC(=O)C2CC(=O)N(CCc3ccc(F)cc3)C2)c1 (stereo not drawn)	·	·	6%	·	9%
CCN(Cc1ccncc1)Cc1ccc2c(c1)CN(C(=O)c1ccccc1-n1cccn1)CCO2	·	·	·	·	-10%
COc1cc(CNCCO)cc(Cl)c1OCc1ccc(Cl)cc1Cl	158%	-9%	?	-5	-5%
Cc1cc(C(=O)CSc2nnc(C3CC3)n2C2CC2)c(C)n1C(C)C	1%	1%	-3%	86	9%
CC(=O)Nc1ccccc1-c1nc2ccc(C(=O)N3CCN(c4cc(C)ccc4C)CC3)cc2[nH]c1=O	15%	-11%	16%	-65*	?
CCOc1ccccc1N(CC(=O)Nc1ccccc1Br)S(=O)(=O)c1ccccc1	·	·	·	-63*	-20%
CCN(CC)CCOC(=O)C(c1ccccc1)c1ccccc1	-3%	-12%	-19%[8.37 µM]	-10	-20%
O=C(Nc1ccc2oc(=O)ccc2c1)c1ccc(-c2cccc(Cl)c2)o1	-21%	?	10µM*	-64*	-17%
CCSc1nc(O)cc(=O)n1CC	-24%	?	9%	-7	-2%
COc1ccc(NC(=O)CSc2ncccc2C(=O)OC(C)C)cc1OC	55%	6%	7.9µM*	-87*	?
CC(NC(=O)CSC1=NCCS1)c1ccccc1 (stereo not drawn)	-17%	-3%	6%	-76*	0%
CCC(CC)C(=O)Nc1ccc(Sc2ccc([N+](=O)[O-])cc2)cc1	-35%	10%	?	-96*	?
CCNC(=O)C1(C)CCN(C(=O)c2ccc(N(C)C)cc2)C1 (stereo not drawn)	·	·	·	0	-19%
CCOC(=O)Cn1c(=O)n(CC2CCCO2)c2nc(-c3ccccc3Cl)nc(C(N)=O)c21 (stereo not drawn)	·	1%	·	-4	-8%
COc1ccc(N(Cc2cccs2)C(=O)c2ccc(C(C)(C)C)cc2)cc1	·	22%	·	-9	-4%
Cc1ccccc1CNC(=O)c1oc2c(c1C)-c1nn(Cc3ccc(Cl)cc3)cc1CC2	·	13%	·	-26	-24%
Cc1ccc(NC(=O)/C(C#N)=C(\N)C(Cl)(Cl)Cl)nc1	-19%	1%	10µM*	·	-67%
O=C(c1ccco1)N1CCN(C(=O)c2ccc(-c3ccc([N+](=O)[O-])cc3)o2)CC1	-1%	·	?	-14	-24%
SMILES	AmpC no deterg	AmpC inh detg	HCV inhibitor	HCMV antiviral	FMDV inh
CC(=O)NS(=O)(=O)c1ccc(N=c2ssc3c2-c2cc(C)c(C)cc2NC3(C)C)cc1	-45%	-6%	?	-39	-22%
O=C(O)c1ccc2c3c(cccc13)C(=O)N(c1ccccc1)C2=O	-20%	-5%	5%	-40	-12%
COc1ccc(C(=O)Nc2ccc(C)cn2)c(OC)c1	3%	?	10µM*	-76*	1.8µM*
Cc1ccc(C(=O)N2CC(C)SC2=Nc2cccc(S(=O)(=O)N(C)C)c2)cc1 (stereo not drawn)	26%	?	-12%	-30	-19%
COc1cc(C(=O)NCC(c2cccs2)N2CCOCC2)cc(Br)c1OCc1ccccc1 (stereo not drawn)	186%	·	10µM*	0	-7%
O=C(CN1C(=O)CNC1=O)Nc1cc(Cl)cc(Cl)c1	-29%	·	7%	-19	1%
Cc1nc2cccnc2n1-c1cccc(C(=O)N2CCN(c3ccc(Cl)cc3)CC2)c1	·	-1%	·	?	13µM*
C[C@]12c3[nH]c4cc(-c5ccco5)ccc4c3CCN1C(=O)[C@@H](CC(=O)NCC13CC4CC(CC(C4)C1)C3)C[C@@H]2C(=O)N1CCOCC1	149%	·	25µM*	-29	?
O=C(CSc1nn(-c2ccccc2)c(=S)s1)Nn1cnnc1	-6%	-7%	19%	-11	9%
Cc1ccc(C(=O)c2c3ccc([N+](=O)[O-])cc3[n+]([O-])n2CCCC(N)=O)cc1	6%	-4%	10µM*	-19	16%
CCOc1ccc(S(=O)(=O)NCCc2sc3nc(-c4ccc(F)cc4)nn3c2C)cc1	·	3%	·	?	-18%
Nc1c2c(nc3ccccc13)CCN(Cc1ccccc1)C2	-36%	1%	?	76	20%
Cc1ccc(CSc2nnc(SCC(=O)N/N=C/C=C/c3ccco3)s2)cc1	?	-9%	-2%	-61*	11%
NCCCC[C@H]1CN=C(N)N1CC1CCCCC1	·	·	15%	?	-12%
C=C1C(=O)O[C@@H]2[C@H]1CC[C@H](C)[C@]1(O)CCC(=O)[C@@]21C	-7%	5%	?	-68*	-21%
COC(=O)c1ccc(N2CCN(C)CC2)c(NC(=O)c2ccc(Br)o2)c1	5%	3%	?	7	0%
Cc1ccc(NC(=O)Nc2cccnc2)cc1NC(=O)Nc1cccnc1	-5%	-7%	11µM*	?	?
CCN(CC)S(=O)(=O)c1cccc(NC(=O)c2cccc(S(=O)(=O)N3CCCC3)c2)c1	-26%	4%	?	-9	?
COc1cc(NC(=O)C2CSC3(C)CCC(=O)N23)c(OC)cc1Cl (stereo not drawn)	-5%	?	10µM*	4	-12%
CN(Cc1ccon1)C(=O)c1cnn(-c2nccc(-c3ccc4c(c3)OCO4)n2)c1C1CC1	·	·	·	·	40%
O=P(CCCCCCCCCP(=O)(c1ccccc1)c1ccccc1)(c1ccccc1)c1ccccc1	61%	-2%	14µM*	-35	?
COc1ccc2sc(-c3ccccc3OC)c(-c3ccc(OCCN(C)C)cc3)c2c1	161%	·	10µM*	4	-4%
Cc1c(C(=O)Nc2ccc(F)c(F)c2)oc2ccc(S(=O)(=O)N3CCCCC3)cc12	-40%	0%	6.3µM*	-20	14µM*
COc1ccc(Cl)cc1Nc1nc(-c2sc(NC(=O)CC(C)C)nc2C)cs1	-26%	0%	11µM*	-2	-29%
